Source: PubChem BioAssay (Tox21)
Inconclusive results are not listed. Active and inactive are the calls of the source. Unless noted, calls follow the shape of the full dose curve.

Experiments:
[1] = Nuclear factor erythroid 2-related factor 2/antioxidant responsive element (Nrf2/ARE) small molecule agonists: qHTS cell viability counter screen in human keratinocytes (AID 1919968; active = well fitted curve in the direction sought with a large enough effect in the repeat runs; an effect the other way counts as inactive or inconclusive; also: nearly all actives have a fitted effect of over 55% in size)
Method in brief: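 Parallel cytotoxicity read: KeratinoSens HaCaT cells, compound treatment 23 h, viability by CellTiter-Fluor fluorescence 1 h post-reagent.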

[2] = Nuclear factor erythroid 2-related factor 2/antioxidant responsive element (Nrf2/ARE) small molecule agonists: luciferase reporter gene qHTS assay in human keratinocytes (AID 1919969); also: nearly all actives have a fitted effect of over 35% in size
[3] = molecular target: Gonadotropin-releasing hormone receptor (Homo sapiens) (UniProt P30968); experiment: Human gonadotropin-releasing hormone receptor (GnRHR) small molecule agonists, calcium flux assay in GnRHR-HEK293 cells (AID 1920063); also: nearly all actives have a fitted effect of over 35% in size
Sequence of Gonadotropin-releasing hormone receptor (Homo sapiens) (P30968 whole entry, looked up): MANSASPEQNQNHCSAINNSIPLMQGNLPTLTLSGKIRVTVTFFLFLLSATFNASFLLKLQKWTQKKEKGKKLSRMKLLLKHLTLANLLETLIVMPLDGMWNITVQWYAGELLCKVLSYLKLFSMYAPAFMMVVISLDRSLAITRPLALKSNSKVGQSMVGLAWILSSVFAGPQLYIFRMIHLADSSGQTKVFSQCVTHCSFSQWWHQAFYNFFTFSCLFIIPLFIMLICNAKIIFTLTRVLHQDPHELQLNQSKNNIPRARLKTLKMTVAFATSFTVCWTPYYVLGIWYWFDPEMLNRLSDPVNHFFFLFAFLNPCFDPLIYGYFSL
Method in brief: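 Calcium flux, agonist mode, human GnRHR stably integrated in HEK293; dye 1 h at 37 C before compound; Ex/Em=480/540 kinetic read, 3 min; 15 concentrations, triplicate.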

[4] = molecular target: KiSS-1 receptor (Homo sapiens) (UniProt Q969F8); experiment: Human kisspeptin (KISS1R) small molecule agonists, calcium flux assay in KISS1R-HEK293 cells (AID 1920064; active = well fitted curve in the direction sought with a large enough effect in the repeat runs; an effect the other way counts as inactive or inconclusive)
Sequence of KiSS-1 receptor (Homo sapiens) (Q969F8 whole entry, looked up): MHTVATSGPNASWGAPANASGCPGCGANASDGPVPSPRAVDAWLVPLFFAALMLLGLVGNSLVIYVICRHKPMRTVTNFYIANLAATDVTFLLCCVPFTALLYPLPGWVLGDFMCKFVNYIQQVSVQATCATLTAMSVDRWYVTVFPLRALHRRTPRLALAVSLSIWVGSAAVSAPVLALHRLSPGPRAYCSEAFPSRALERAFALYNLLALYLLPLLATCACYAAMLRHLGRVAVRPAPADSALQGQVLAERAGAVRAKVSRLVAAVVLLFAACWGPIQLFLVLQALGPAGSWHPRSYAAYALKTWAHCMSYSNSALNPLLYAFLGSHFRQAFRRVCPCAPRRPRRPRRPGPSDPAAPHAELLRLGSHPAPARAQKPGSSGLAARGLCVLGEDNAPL
Method in brief: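 Triplicate 15-concentration series were applied to dye-loaded human KISS1R HEK293 cells, and agonist-evoked calcium fluorescence was captured for 3 min.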

[5] = G protein-coupled receptor (GPCR) small molecule agonists, calcium flux assay: HEK293 wild type cell line counter screen (AID 1920065)
Method in brief: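 Non-specific calcium responders were flagged by adding DMSO-dissolved compounds to dye-loaded cells and reading 480/540 nm fluorescence each second for 3 min; ATP served as positive control.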

[6] = p53 small molecule agonists, cell-based qHTS assay with human liver microsomes (AID 1963577);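 also: p53 response element beta-lactamase reporter cells with liver microsomes plus NADPH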
Method in brief: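 In this qHTS, p53 response-element beta-lactamase cells receive test compound together with a microsome/NADPH activating system (0.5 mg/mL final each) and are incubated 16 h at 37 C before LiveBLAzer fluorescence detection.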

[7] = p53 small molecule agonists, cell-based qHTS assay with rat liver microsomes (AID 1963578)
Method in brief: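 Agonist mode in p53RE-bla reporter cells, with compounds co-incubated 16 h at 37 C alongside 0.5 mg/mL rat liver microsomes and 0.5 mg/mL NADPH (final), followed by a 2 h LiveBLAzer detection step.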

[8] = p53 small molecule agonists, cell-based qHTS assay with human liver microsomes: qHTS cell viability counter screen (AID 1963579); also: nearly all actives have a fitted effect of over 45% in size
Method in brief: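 Metabolically activated exposure: compounds, human liver microsomes and NADPH (0.5 mg/mL final apiece) were added to p53RE-bla cells seeded 5 h earlier, left 16 h at 37 C, and then assessed for viability by CellTiter-Glo luminescence.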

[9] = p53 small molecule agonists, cell-based qHTS assay with rat liver microsomes: qHTS cell viability counter screen (AID 1963580); also: nearly all actives have a fitted effect of over 45% in size
Method in brief: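 Rat liver microsome (0.5 mg/mL final) and NADPH (0.5 mg/mL final) co-incubation with compounds for 16 h at 37 C on HCT-116 p53RE-bla cells; cytotoxicity taken from intracellular ATP luminescence.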

[10] = p53 small molecule agonists, cell-based qHTS assay: qHTS cell viability counter screen (AID 1963581); also: nearly all actives have a fitted effect of over 45% in size
Method in brief: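 Multiplexed with the reporter read, a CellTiter-Glo step (30 min, room temperature) gauges ATP-based viability of HCT-116 p53RE-bla cells after 16 h compound incubation at 37 C.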

[11] = p53 small molecule agonists, cell-based qHTS assay (AID 1963582; active = well fitted activation curve with a large enough effect in the signal ratio in the repeat runs, not every such curve was filed as active; the % refers to the signal ratio)
Method in brief: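 Beta-lactamase reporter cells (p53RE-bla) treated with compounds for 16 h at 37 C; FRET substrate, 2 h, room temperature; fluorescence intensity.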

[12] = molecular target: 5-hydroxytryptamine receptor 2A (Homo sapiens) (UniProt P28223); experiment: 5-hydroxytryptamine receptor 2A (HTR2A) small molecule antagonists, cell-based qHTS assay (AID 1963586); also: nearly all actives have a fitted effect of over 45% in size
Sequence of 5-hydroxytryptamine receptor 2A (Homo sapiens) (P28223 whole entry, looked up): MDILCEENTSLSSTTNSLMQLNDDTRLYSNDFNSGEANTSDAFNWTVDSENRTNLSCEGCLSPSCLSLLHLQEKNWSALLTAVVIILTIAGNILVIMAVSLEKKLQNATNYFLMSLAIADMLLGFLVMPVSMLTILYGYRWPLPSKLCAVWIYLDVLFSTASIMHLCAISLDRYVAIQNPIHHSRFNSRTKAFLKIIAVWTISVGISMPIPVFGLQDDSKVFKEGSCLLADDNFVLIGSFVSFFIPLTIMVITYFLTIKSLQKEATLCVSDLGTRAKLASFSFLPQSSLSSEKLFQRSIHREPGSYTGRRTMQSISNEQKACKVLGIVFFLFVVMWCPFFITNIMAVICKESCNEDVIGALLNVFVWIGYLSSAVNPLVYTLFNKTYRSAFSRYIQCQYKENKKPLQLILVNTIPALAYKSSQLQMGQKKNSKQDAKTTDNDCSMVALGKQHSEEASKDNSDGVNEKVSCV
Method in brief: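 CHO cells stably expressing human HTR2A were plated for 18 h at 37 C, then loaded with calcium dye for 1 h. Compounds were preincubated 5 min at room temperature before DOI (4 nM solution) was added. Kinetic fluorescence was read for 3 min.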

[13] = molecular target: 5-hydroxytryptamine receptor 2A (Homo sapiens) (UniProt P28223); experiment: 5-hydroxytryptamine receptor 2A (HTR2A) small molecule agonists, cell-based qHTS assay (AID 1963587); also: nearly all actives have a fitted effect of over 30% in size
Method in brief: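 Kinetic calcium-flux fluorescence (2 min, 1 sec intervals) after compound addition in agonist mode. HTR2A-CHO cells were cultured 18 h, then dye-loaded 1 h at 37 C.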

[14] = molecular target: Muscarinic acetylcholine receptor M1 (Homo sapiens) (UniProt P11229); experiment: Cholinergic receptor muscarinic 1 (CHRM1) small molecule antagonists, cell-based qHTS assay (AID 1963588); also: nearly all actives have a fitted effect of over 40% in size
Sequence of Muscarinic acetylcholine receptor M1 (Homo sapiens) (P11229 whole entry, looked up): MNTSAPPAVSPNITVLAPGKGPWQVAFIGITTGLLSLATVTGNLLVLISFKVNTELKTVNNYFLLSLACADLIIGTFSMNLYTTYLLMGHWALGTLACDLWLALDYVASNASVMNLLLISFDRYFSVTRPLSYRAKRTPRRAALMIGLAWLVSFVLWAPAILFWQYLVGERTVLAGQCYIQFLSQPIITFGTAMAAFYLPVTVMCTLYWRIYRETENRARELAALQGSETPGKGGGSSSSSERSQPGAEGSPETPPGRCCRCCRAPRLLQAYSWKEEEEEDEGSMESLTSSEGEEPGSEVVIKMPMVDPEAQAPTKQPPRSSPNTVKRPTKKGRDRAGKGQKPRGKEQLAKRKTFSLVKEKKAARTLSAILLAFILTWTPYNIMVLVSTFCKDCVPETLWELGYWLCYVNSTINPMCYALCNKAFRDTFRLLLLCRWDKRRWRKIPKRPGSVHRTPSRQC
Method in brief: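 Compounds were tested at 15 concentrations in three independent runs. Dye-loaded CHRM1-CHO cells were exposed 5 min at room temperature before stimulation by acetylcholine added at 50nM. Intracellular calcium was read kinetically on FDSS for 3 min.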

[15] = molecular target: Muscarinic acetylcholine receptor M1 (Homo sapiens) (UniProt P11229); experiment: Cholinergic receptor muscarinic 1 (CHRM1) small molecule agonists, cell-based qHTS assay (AID 1963589); also: nearly all actives have a fitted effect of over 35% in size
Method in brief: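 qHTS, 15-point titration, 3 independent runs: compounds pin-transferred onto dye-loaded CHRM1-CHO cells (human M1), calcium fluorescence followed every second to detect agonism.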

[16] = cAMP Responsive Elements (CRE) small molecule agonists, cell-based qHTS assay (AID 1963590)
Method in brief: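 Quantitative HTS for CRE agonists: HEK 293T CRE-bla cells, overnight plating, 3 h compound incubation at 37 C/5% CO2, then 2 h room-temperature LiveBLAzer B/G FRET substrate loading.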

[17] = cAMP Responsive Elements (CRE) small molecule antagonists, cell-based qHTS assay (AID 1963591; active = well fitted inhibition curve with a large enough effect in the signal ratio in the repeat runs, not every such curve was filed as active; the % refers to the signal ratio)
Method in brief: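 Fluorescence intensity from cleaved LiveBLAzer B/G substrate (2 h, room temperature) quantified CRE-bla activity in HEK 293T cells exposed 3 h to compound with 0.25 uM final NKH477.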

[18] = molecular target: Beta-2 adrenergic receptor (Homo sapiens) (UniProt P07550); experiment: Adrenergic beta2 receptor (ADRB2) small molecule antagonists, cell-based qHTS assay (AID 1963592); also: series mostly up to about 92 µM; nearly all actives have a fitted effect of over 50% in size
Sequence of Beta-2 adrenergic receptor (Homo sapiens) (P07550 whole entry, looked up): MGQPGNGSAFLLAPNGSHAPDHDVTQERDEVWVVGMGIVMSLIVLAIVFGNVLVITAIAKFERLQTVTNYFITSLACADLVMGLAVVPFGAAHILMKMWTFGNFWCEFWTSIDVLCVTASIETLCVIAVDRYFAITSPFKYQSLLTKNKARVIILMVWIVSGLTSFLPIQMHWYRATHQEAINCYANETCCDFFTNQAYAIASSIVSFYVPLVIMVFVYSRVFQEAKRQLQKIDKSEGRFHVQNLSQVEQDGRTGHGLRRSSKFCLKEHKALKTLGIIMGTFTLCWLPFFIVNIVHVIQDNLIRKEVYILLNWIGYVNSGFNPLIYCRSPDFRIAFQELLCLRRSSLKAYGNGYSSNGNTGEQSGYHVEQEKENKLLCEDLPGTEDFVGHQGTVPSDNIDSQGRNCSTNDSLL
Method in brief: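 Assay format: CHO-ADRB2 cells, 18-20hr seeding at 37C/5% CO2, then compound plus 1nM isoproterenol agonist mix for 0.5hr RT. Homogeneous time-resolved fluorescence cAMP detection after 1hr, expressed as 665/615 nm ratio.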

[19] = molecular target: D(2) dopamine receptor (Homo sapiens) (UniProt P14416); experiment: Dopamine D2 receptor (DRD2) small molecule agonists, cell-based qHTS assay (AID 1963594); also: nearly all actives have a fitted effect of over 35% in size
Sequence of D(2) dopamine receptor (Homo sapiens) (P14416 whole entry, looked up): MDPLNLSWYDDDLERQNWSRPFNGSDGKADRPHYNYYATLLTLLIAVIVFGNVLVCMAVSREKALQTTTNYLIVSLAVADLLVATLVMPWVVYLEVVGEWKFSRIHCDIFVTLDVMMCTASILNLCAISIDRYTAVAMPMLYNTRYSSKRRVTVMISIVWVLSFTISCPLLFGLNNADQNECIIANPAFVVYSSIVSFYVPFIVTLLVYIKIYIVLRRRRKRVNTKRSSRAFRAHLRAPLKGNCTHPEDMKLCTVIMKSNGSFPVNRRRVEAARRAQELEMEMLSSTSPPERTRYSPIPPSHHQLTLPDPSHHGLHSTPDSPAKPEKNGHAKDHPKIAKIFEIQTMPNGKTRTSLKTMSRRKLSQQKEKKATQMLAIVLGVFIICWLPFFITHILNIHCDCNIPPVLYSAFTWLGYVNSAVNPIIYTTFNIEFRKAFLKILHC
Method in brief: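 cAMP accumulation in DRD2-HEK293 cells measured by HTRF after 1 h detection; compounds added 10 min before NKH477 (200nM […]) forskolin-analogue stimulation, 30 min at room temperature, with Ro20-1724 present at 0.1 mM final.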

[20] = molecular target: D(2) dopamine receptor (Homo sapiens) (UniProt P14416); experiment: Dopamine D2 receptor (DRD2) small molecule antagonists, cell-based qHTS assay (AID 1963595; active = well fitted inhibition curve with a large enough effect in the signal ratio in the repeat runs, with a control signal flat; the % refers to the signal ratio)
Method in brief: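 Cells were plated and grown for 24 h at 37 °C. Ro20-1724 (0.1 mM final) went in first, then compound for 10 min. NKH477 (200 nM) with quinpirole (12 nM) followed for 30 min at RT, then HTRF detection reagents for 1 h.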
% is scaled to controls: 0 for no effect and ±100 for the full control effect.

CCC1(c2ccccc2)CCC(=O)NC1=O (centres undefined)
inactive: Potency [1] | Potency [2] | Potency [3] | Potency [4] | Potency [5] | Potency [6] | Potency [7] | Potency [8] | Potency [9] | Potency [10] | Potency [11] | Potency [12] | Potency [13] | Potency [14] | Potency [15] | Potency [16] | Potency [17] | Potency [18] | Potency [19] | Potency [20]

CC(C)CCON=O
inactive: Potency [1] | Potency [2] | Potency [3] | Potency [4] | Potency [5] | Potency [6] | Potency [7] | Potency [8] | Potency [9] | Potency [10] | Potency [11] | Potency [12] | Potency [13] | Potency [14] | Potency [15] | Potency [16] | Potency [17] | Potency [18] | Potency [19]

O=c1ccc(=O)[nH][nH]1
inactive: Potency [1] | Potency [2] | Potency [3] | Potency [4] | Potency [5] | Potency [6] | Potency [7] | Potency [8] | Potency [9] | Potency [10] | Potency [11] | Potency [12] | Potency [13] | Potency [14] | Potency [15] | Potency [16] | Potency [17] | Potency [18] | Potency [19] | Potency [20]

CS(=O)(=O)Cl
inactive: Potency [1] | Potency [2] | Potency [3] | Potency [4] | Potency [5] | Potency [6] | Potency [7] | Potency [8] | Potency [9] | Potency [10] | Potency [11] | Potency [12] | Potency [13] | Potency [14] | Potency [15] | Potency [16] | Potency [17] | Potency [18] | Potency [19] | Potency [20]

CNC(=O)N(C)c1nnc(C(C)(C)C)s1
inactive: Potency [1] | Potency [2] | Potency [3] | Potency [4] | Potency [5] | Potency [6] | Potency [7] | Potency [8] | Potency [9] | Potency [10] | Potency [11] | Potency [12] | Potency [13] | Potency [14] | Potency [15] | Potency [16] | Potency [17] | Potency [18] | Potency [19] | Potency [20]

c1nc[nH]n1
inactive: Potency [1] | Potency [2] | Potency [3] | Potency [4] | Potency [5] | Potency [6] | Potency [7] | Potency [8] | Potency [9] | Potency [10] | Potency [11] | Potency [12] | Potency [13] | Potency [14] | Potency [15] | Potency [16] | Potency [17] | Potency [18] | Potency [19] | Potency [20]

Nc1ccccc1C(=O)O
inactive: Potency [1] | Potency [2] | Potency [3] | Potency [4] | Potency [5] | Potency [6] | Potency [7] | Potency [8] | Potency [9] | Potency [10] | Potency [11] | Potency [12] | Potency [13] | Potency [14] | Potency [15] | Potency [16] | Potency [17] | Potency [18] | Potency [19] | Potency [20]

Brc1c(Br)c(Br)c(Br)c(Br)c1Br
inactive: activity change, negative = cytotoxicity [1] 1.17% [at 8.39 µM] | activity, positive = activation [2] 1.37% [at 8.39 µM] | activity change [3] 0.959% [at 5.22 µM, active compounds read high] | activation [4] -5.73% [at 6.97 µM] | activation [5] 0.0498% [at 5.23 µM] | activation [6] 1.36% [at 5.99 µM] | activation [7] -3.05% [at 5.99 µM] | activity change, negative = cytotoxicity [8] -1.65% [at 5.99 µM] | activity change, negative = cytotoxicity [9] 2.93% [at 5.99 µM] | activity change, negative = cytotoxicity [10] -11.2% [at 5.99 µM] | activation [11] 2.53% [at 5.99 µM] | activity, negative = inhibition [12] -11.3% [at 5.62 µM] | activation [13] -1.65% [at 7.02 µM] | activity, negative = inhibition [14] 23.8% [at 5.58 µM] | activation [15] -0.148% [at 6.97 µM] | activation [16] -0.136% [at 8.39 µM] | activity change, negative = inhibition [17] -5.46% [at 8.39 µM] | activity change, negative = inhibition [18] -9.58% [at 8.39 µM] | activation [19] -0.47% [at 8.39 µM] | activity change, negative = inhibition [20] -0.734% [at 8.38 µM]
